Source: the supplement of paper PMC9492666
Where a name gives a salt, the structure may show the parent alone.

Columns and labels:
HCC1937 = assay: relative cell viability, compound + erastin, vs DMSO (fraction of DMSO control); higher = less growth inhibition; settings: 72 h
MDA-MB-231 = assay: as above; settings: 72 h
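Also: viability read by CCK-8 kit in 96-well plates, part of a combination screen pairing lipid-metabolism-targeting compounds with erastin.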

SMILES	relative cell viability (HCC1937)	relative cell viability (MDA-MB-231)
CN(C)CCOC(=O)COc1ccc(Cl)cc1 [Meclofenoxate hydrochloride] + CCOc1ccccc1-n1c(C(C)N2CCN(C(=O)COc3ccc(Cl)cc3)CC2)nc2ccccc2c1=O [erastin]	0.693	0.81
Cc1c(C(=O)NN2CCOCC2)nn(-c2ccc(Cl)cc2Cl)c1-c1ccc(I)cc1 + CCOc1ccccc1-n1c(C(C)N2CCN(C(=O)COc3ccc(Cl)cc3)CC2)nc2ccccc2c1=O [erastin]	0.1	0.325
C=C(C)[C@@H]1CCC2=CC(=O)C[C@@H](C)[C@]2(C)C1 [Nootkatone] + CCOc1ccccc1-n1c(C(C)N2CCN(C(=O)COc3ccc(Cl)cc3)CC2)nc2ccccc2c1=O [erastin]	0.577	0.706
N#Cc1ccc(Oc2cccc(NC(=O)Nc3ccc(Cl)c(C(F)(F)F)c3)c2)cc1 + CCOc1ccccc1-n1c(C(C)N2CCN(C(=O)COc3ccc(Cl)cc3)CC2)nc2ccccc2c1=O [erastin]	0.0713	0.127
COc1ccc(-c2coc3cc(OC)ccc3c2=O)cc1 [4',7-Dimethoxyisoflavone] + CCOc1ccccc1-n1c(C(C)N2CCN(C(=O)COc3ccc(Cl)cc3)CC2)nc2ccccc2c1=O [erastin]	0.313	0.427
CC1(C)CC[C@]2(C(=O)O[C@@H]3O[C@H](CO)[C@@H](O)[C@H](O)[C@H]3O)CC[C@]3(C)C(=CC[C@@H]4[C@@]5(C)CC[C@H](O[C@@H]6O[C@H](C(=O)O)[C@@H](O)[C@H](O)[C@H]6O)C(C)(C)[C@@H]5CC[C@]43C)[C@@H]2C1 [Chikusetsusaponin IVa] + CCOc1ccccc1-n1c(C(C)N2CCN(C(=O)COc3ccc(Cl)cc3)CC2)nc2ccccc2c1=O [erastin]	0.592	0.682
COc1cc(N(C)C)cc(CN(C)CCc2ccc([N+](=O)[O-])cc2)c1O [CDC25 Phosphatase Inhibitor I] + CCOc1ccccc1-n1c(C(C)N2CCN(C(=O)COc3ccc(Cl)cc3)CC2)nc2ccccc2c1=O [erastin]	0.663	0.781
COc1c(/C=C/C(=O)c2ccc(O)cc2)ccc(O)c1CC=C(C)C + CCOc1ccccc1-n1c(C(C)N2CCN(C(=O)COc3ccc(Cl)cc3)CC2)nc2ccccc2c1=O [erastin]	0.58	0.749
CC[C@H]1[C@@H](O)[C@@H]2[C@H](CC[C@]3(C)[C@@H]([C@H](C)CCC(=O)O)CC[C@@H]23)[C@@]2(C)CC[C@@H](O)C[C@@H]12 [Obeticholic Acid] + CCOc1ccccc1-n1c(C(C)N2CCN(C(=O)COc3ccc(Cl)cc3)CC2)nc2ccccc2c1=O [erastin]	0.616	0.771
NC(=O)c1ncn([C@@H]2O[C@H](CO)[C@@H](O)[C@H]2O)c1N [AICAR (Acadesine)] + CCOc1ccccc1-n1c(C(C)N2CCN(C(=O)COc3ccc(Cl)cc3)CC2)nc2ccccc2c1=O [erastin]	0.85	0.973
O=C1/C(=C/c2cccs2)CC/C1=C\c1cccs1 + CCOc1ccccc1-n1c(C(C)N2CCN(C(=O)COc3ccc(Cl)cc3)CC2)nc2ccccc2c1=O [erastin]	0.514	0.658
